Sampled rows, rich in hits. Any-hit rate of the full collection: about 3.6%.
Mdm2 MdmX PPI – inhibitors of human Mdm2-MdmX association, primary screen, cell-based, luminescence, split luciferase, SaOS-2, uHTS | Protein Mdm4 (Homo sapiens) + E3 ubiquitin-protein ligase Mdm2 (Homo sapiens), … | SaOS-2 split-luciferase Mdm2/MdmX complementation | inhibition, % at 8 µM | 330,000 tested, 3% active | AID 485346, 2010;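 active = inhibition of at least 50% at 8 µM in the primary screen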
Target sequence (O15151 whole entry, looked up): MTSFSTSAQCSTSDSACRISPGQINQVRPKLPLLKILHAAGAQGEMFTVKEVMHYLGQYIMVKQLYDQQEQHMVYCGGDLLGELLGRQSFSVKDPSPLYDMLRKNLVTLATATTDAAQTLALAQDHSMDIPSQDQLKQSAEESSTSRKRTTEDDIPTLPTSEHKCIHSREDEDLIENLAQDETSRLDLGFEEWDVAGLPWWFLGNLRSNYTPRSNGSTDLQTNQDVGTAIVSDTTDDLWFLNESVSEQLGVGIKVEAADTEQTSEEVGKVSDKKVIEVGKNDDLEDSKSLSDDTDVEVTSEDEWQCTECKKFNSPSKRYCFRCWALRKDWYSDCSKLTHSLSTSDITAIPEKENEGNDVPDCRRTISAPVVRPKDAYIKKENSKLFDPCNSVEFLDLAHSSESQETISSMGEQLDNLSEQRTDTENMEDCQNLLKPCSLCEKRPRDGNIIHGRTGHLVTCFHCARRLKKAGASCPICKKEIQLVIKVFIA
Target sequence (Q00987 whole entry, looked up): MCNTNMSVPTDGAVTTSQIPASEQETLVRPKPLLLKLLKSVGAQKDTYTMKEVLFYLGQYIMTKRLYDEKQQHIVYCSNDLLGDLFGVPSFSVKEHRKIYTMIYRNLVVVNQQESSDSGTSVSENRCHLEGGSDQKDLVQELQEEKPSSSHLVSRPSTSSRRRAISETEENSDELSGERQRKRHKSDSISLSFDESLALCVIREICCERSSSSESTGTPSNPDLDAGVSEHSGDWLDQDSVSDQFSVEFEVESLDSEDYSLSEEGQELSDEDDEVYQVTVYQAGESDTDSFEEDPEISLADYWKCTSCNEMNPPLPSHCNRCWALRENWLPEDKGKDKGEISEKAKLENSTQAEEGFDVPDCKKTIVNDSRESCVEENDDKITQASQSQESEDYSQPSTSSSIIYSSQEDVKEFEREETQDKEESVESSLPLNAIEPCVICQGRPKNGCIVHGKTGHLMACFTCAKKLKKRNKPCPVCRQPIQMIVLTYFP
Peg3 prom inh – Peg3 promoter-driven luciferase inhibitors, primary screen, cell-based, HeLa, luciferase luminescence; inhibition, % at 20 µM; AID 588405, 2011; HeLa PEG-Prom luciferase reporter, overnight; 360,000 tested, 1.7% active;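 active = inhibition of at least 50% at 20 µM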
LGR2 antag – inhibitors of bursicon-induced LGR2 CRE-luciferase signal, primary screen, cell-based, HEK293, CRE-luciferase reporter, bursicon stimulation; Drosophila bursicon receptor LGR2 (rickets); 380,000 tested, 0.35% active; bursicon-stimulated, 4 h; AID 720647, 2013; inhibition, % at 9.99 µM;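 active = drop in luminescence signal, shown as inhibition above about 50% in the replicate tests, limit read from the data, passing the limit was not always enough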;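 note: agonist challenge used bursicon conditioned medium at about half maximal strength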
HSP90 refold inh – HSP90 inhibitors, primary screen, cell lysate, luminescence | Rabbit reticulocyte lysate, luciferase refolding luminescence, 3 h | inhibition, % at 5.6 µM | 290,000 tested, 0.91% active | AID 1789, 2009;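 active = inhibition above the screen-wide mean plus 3 SD, computed separately per campaign, cut at about 16% in these data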;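 note: 0% = DMSO wells and 100% = 60 µM geldanamycin wells; inhibitors lower the luminescence because luciferase stays unfolded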
KKLEB tox – cytotoxicity in KKLEB CF airway cells, primary screen, cytotoxicity control for CF NF-kB inhibitor project, cell-based, uHTS, fluorescence assay plates. KKLEB CF airway cells viability, ATPlite luminescence, overnight; stronger effect = lower value; cells stimulated with P. aeruginosa culture filtrate. AID 602141, 2011. 360,000 tested, 0.36% active. activity change (cytotoxicity), % at 5 µM;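 active = corrected activity change at or below -50% at 5 µM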
CF NFkB inh – inhibitors of PAF-induced NF-kB signaling, primary screen, cell-based, GFP fluorescence, uHTS; KKLEB NF-kB-GFP reporter, GFP fluorescence overnight; 360,000 tested, 0.86% active; inhibition, % at 5 µM;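 active = at least 50% inhibition at 5 µM, scaled per plate between neutral and stimulator controls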;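 note: PAF is a Pseudomonas aeruginosa culture filtrate used as stimulus; plate controls were PAF-stimulated DMSO wells for no effect and unstimulated DMSO wells for full effect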
An asterisk follows results filed as active; . = no result shown.

SMILES	Mdm2 MdmX PPI	Peg3 prom inh	LGR2 antag	HSP90 refold inh	KKLEB tox	CF NFkB inh
C[C@@H]1CN([C@@H](C)CO)C(=O)c2cc(NC(=O)Nc3ccc(C(F)(F)F)cc3)ccc2O[C@@H](C)CCCCO[C@@H]1CN(C)Cc1ccc2c(c1)OCO2	.	.	12	.	.	.
CCC(=O)N(C)C[C@H]1Oc2cc(-c3ccccc3C)ccc2S(=O)(=O)N([C@H](C)CO)C[C@H]1C	.	.	7	.	.	.
C[C@@H]1CN([C@H](C)CO)C(=O)c2cccc(NS(=O)(=O)c3cccs3)c2O[C@H]1CN(C)Cc1ccc(Cl)c(Cl)c1	.	.	12	.	.	.
C[C@@H]1CN([C@@H](C)CO)C(=O)c2cc(NS(C)(=O)=O)ccc2O[C@@H]1CN(C)Cc1ccc(Cl)c(Cl)c1	.	.	-1	.	.	.
COc1cc2c3c(cccc3c1)C(=O)N(CCN1CCCC1)C2=O	.	102*	.	.	8	-219
CC(C)(C)OC(=O)NCCCCCNC(=O)c1nc[nH]c1C(=O)NCCCCCNC(=O)OC(C)(C)C	29	64*	102*	.	-25	19
CC(C)NC(=O)Nc1ccc2c(c1)C(=O)N([C@H](C)CO)C[C@H](C)[C@H](CN(C)S(=O)(=O)c1ccccc1)OCCCC[C@H](C)O2	.	.	-14	.	.	.
NC(Cc1ccc(C(F)(F)F)cc1)c1csc(NC(=O)Nc2ccccc2Cc2ccccc2)n1 (configuration not stated)	.	118*	0	.	-92*	92*
O=C1c2cccc3c([N+](=O)[O-])ccc(c23)C(=O)N1Cc1cccnc1	.	46	103*	0	-4	-1
Cc1n[nH]c(=S)n1/N=C/c1ccc(OCc2ccc(Cl)cc2Cl)cc1	-72	-230	-37	-4	13	-16
CCCCNc1c(-c2ccc(SC(C)CC)c(OC)c2)nc2ccc(C)cn12 (configuration not stated)	50	93*	6	.	-4	-13
C[C@@H]1CN([C@@H](C)CO)S(=O)(=O)c2ccc(C3=CCCC3)cc2O[C@@H]1CN(C)CC1CCOCC1	.	.	8	.	.	.
CN1CCN(C(=O)C[C@H]2CC[C@H](NC(=O)c3ccc4c(c3)OCO4)[C@H](CO)O2)CC1	.	.	-10	.	.	.
COc1ccc(-c2cn3c(C)c(C(=O)NC(C)(C)C)sc3n2)cc1	-37	-261	-53	45*	8	-3
Cc1ccc(NC(=O)COc2ccc(/C=N/NC(=O)CSCc3ccccc3)cc2)cc1	-3	-10	-2	-2	8	-13
C=CC[C@H](CC(=O)N[C@H](CO)Cc1ccccc1)C(=O)N[C@H](COC(=O)[C@@H](CC=C)Cc1ccc(F)cc1)Cc1c[nH]c2ccccc12	.	-10	.	.	10	-12
COc1ccc(-c2cc(C)no2)cc1S(=O)(=O)N(C)c1cccc(C)c1	9	1	10	1	-9	37
Cc1noc(C)c1NC(=O)Nc1ccc2c(c1)C(=O)N([C@@H](C)CO)C[C@@H](C)[C@@H](CN(C)S(=O)(=O)c1ccc(Cl)cc1)OCCCC[C@H](C)O2	.	.	-4	.	.	.
COc1ccc2c3c(n(C)c2c1)[C@@H](CO)N(C(=O)C1CCCC1)CC31CCN(Cc2cccc(F)c2)CC1	.	.	2	.	.	.
CN(C)C(=O)C[C@H]1CC[C@@H]2[C@H](COC[C@@H](O)CN2CC2CC2)O1	.	.	10	.	.	.
CCCC#Cc1cnc2c(c1)C(=O)N([C@H](C)CO)C[C@@H](C)[C@@H](CN(C)Cc1ccncc1)O2	.	.	1	.	.	.
O=C1c2ccccc2C2=Nc3ccccc3SC(c3cccc(F)c3)C12 (configuration not stated)	42	58*	21	-1	-18	31
CCc1cc2c(NCCN3CCCCC3)ncnc2s1	0	39	.	1	9	-13
O=c1c2ccccc2nc(/C=C/c2ccc([N+](=O)[O-])o2)n1CCCO	33	104*	4	2	-8	-2
C[C@@H]1CN([C@H](C)CO)S(=O)(=O)c2ccc(-c3ccc(C(=O)N(C)C)cc3)cc2O[C@@H]1CN(C)C(=O)C1CC1	.	.	-20	.	.	.
SMILES	Mdm2 MdmX PPI	Peg3 prom inh	LGR2 antag	HSP90 refold inh	KKLEB tox	CF NFkB inh
O=C(N[C@H]1CC[C@@H](CCn2cc(Cc3ccccc3)nn2)O[C@@H]1CO)c1cnccn1	.	.	2	.	.	.
CCCn1c(N)c(C(=O)CSc2nnc(N)s2)c(=O)[nH]c1=O	9	1	15	.	13	-18
C[C@@H]1CN([C@H](C)CO)C(=O)Cc2cc(NC(=O)C3CC3)ccc2O[C@@H]1CN(C)Cc1ccc(C(=O)O)cc1	.	.	-2	.	.	.
Cc1ccc(N2CCN(c3ncccc3[N+](=O)[O-])CC2)c(C)c1	-2	-40	-31	6	9	17
COC(=O)c1cc(OC)c(OC)cc1NCC(=O)Nc1ccc(C)cc1	10	13	50*	6	4	-6
C[N+]1(C)CC[C@H](OC(=O)[C@@](O)(c2ccccc2)C2CCCC2)C1	-26	-4	4	0	-67*	-26
COc1ccc(-n2sc3ccccc3c2=O)cc1	.	-138	30	.	-11	63*
O=C(CCN1CCc2ccccc2CC1)c1ccc2c(c1)OCCO2	16	106*	.	1	4	10
CCOC(=O)c1c(C)[nH]c2cc(Br)c(O)cc12	-18	-191	.	-2	9	-3
O=C(OCn1ncc(Cl)c(Cl)c1=O)c1ccccc1Cl	.	102*	.	-2	-90*	99*
CCN(CC)CCNc1ccc(CO)c2sc3ccccc3c(=O)c12	47	58*	15	1	-4	-58
Cc1cc(C)c(NC(=O)c2cccc(NC(=O)c3ccco3)c2)c(C)c1	23	73*	5	-2	19	-17
COc1ccccc1CNc1nc(NCc2ccc3occc3c2)c2sccc2n1	.	90*	1	.	-18	13
CCOC(=O)c1cccc(C(=O)Nc2nc3ccc(OC)cc3s2)n1	1	-133	-74	1	-55*	-19
Cn1c(-c2ccccc2)cc(=O)c2ccccc21	-13	-1	-3	-2	-16	12
CCOC(=O)c1ccc(NC(=O)CCS(=O)(=O)Cc2ccccc2)cc1	-4	-3	6	5	-9	-2
CCCC[C@@H]1CNCCN1CCc1cc(C(F)(F)F)cc(C(F)(F)F)c1	9	7	10	.	-11	1

Source: PubChem (several laboratories)
